# Compound activity from PubChem BioAssay.
# CYP2C9 inhib = blocks human cytochrome P450 2C9; inhibition, % at 5 µM; AID 777; P11712; actives 20% (n = 96,000); CYP2C9 Supersomes, luciferin-H conversion, luminescence;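 active = blocking of liver enzyme CYP2C9 beyond about 50% at 5 µM, limit read from the data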
# CYP2C9 act = CYP2C9 (human) activation; actives 1.4% (n = 96,000); activation factor at 5 µM; P11712; recombinant CYP2C9, luciferin-H conversion, luminescence; active compounds read high; factor 1 = untreated enzyme, 0 = blocked; AID 1024;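 active = activation factor of 2 or more for CYP2C9 at a 5 µM dose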;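 also: 0 = sulfaphenazole-blocked wells and 1 = vehicle-only wells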
# CYP2C19 act = activators of human cytochrome P450 2C19 | recombinant CYP2C19, luciferin-H EGE luminescence; active compounds read high; 0 = fully inhibited enzyme, 1 = untreated enzyme | activation factor at 5 µM | 96,000 tested, under 10 active;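 active = activation factor of at least 2 at 5 µM in the primary screen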;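 also: 0 = wells with 2.5 mM tranylcypromine and 1 = vehicle-only wells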
# CYP2C19 inh = human CYP2C19 inhibition; P33261; CYP2C19 Supersomes, luciferin-H EGE luminescence, 30 min; inhibition, % at 5 µM; actives 21% (n = 96,000);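 active = CYP2C19 inhibition above a set limit at 5 µM in the primary screen, cut at about 50% in these data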;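 also: plate controls were negative control wells for no effect and 2.5 mM tranylcypromine positive control for full effect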
# Cav3 T inh = human Cav3.2 channel inhibition, primary screen | O95180 | Cav3.2-expressing cells, Fluo-4 calcium fluorescence FDSS; active compounds read low | B-score at 10 µM | actives 4% (n = 100,000);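 active = single-dose well whose peak fluorescence ratio is a statistical outlier from its plate by either plate-standardised score or position-corrected B-score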
# * = called active by the depositor; . = no result given. Hits are enriched below; roughly 27% of the tested compounds scored in any of these assays.
SMILES,CYP2C9 inhib,CYP2C9 act,CYP2C19 act,CYP2C19 inh,Cav3 T inh
CC(N=c1ccccn1C(=O)Nc1cccc(C(F)(F)F)c1)c1ccco1 (stereo not given),26,0.7,0.7,32,.
Cc1nc(NCc2ccccn2)c2ccccc2n1,-4,1,1,0,0.84
CN(C)S(=O)(=O)N(CC(=O)NCc1ccccc1)c1ccccc1,18,0.8,0.3,67*,-0.46
COc1cc(NC(=O)Cn2nc(Cc3cccnc3)c3ccccc3c2=O)cc(OC)c1OC,62*,0.4,0.5,54*,1.6
COc1ccc(S(=O)(=O)N(C)CC(=O)NCCC2=CCCCC2)cc1,-136,2.4*,0.7,32,0.075
COc1ccccc1-c1cn(S(=O)(=O)c2ccc(C)cc2)nc1N,56*,0.4,0.8,16,-0.2
COc1ccc(NC(=O)Cn2nnc(-c3ccccc3F)n2)cc1,14,0.9,0.8,16,.
CC1=C(C)C(=O)C(CCCCC#CCCCC#CCO)=C(C)C1=O,.,.,.,.,-4.1*
CCOC(=O)C1CCN(C(=O)CN(c2ccc3c(c2)OCO3)S(C)(=O)=O)CC1,-10,1.1,1.1,-15,.
CCOC(=O)c1c(N)sc2c(O)c(Br)ccc12,73*,0.3,0.7,30,1.4
COc1ccc(S(=O)(=O)N(CCc2ccccc2)CC(=O)O)cc1OC,16,0.8,1.1,-7,-0.81
CCOC(=O)C[C@H]1c2ccccc2S(=O)(=O)N1c1cccc(OC)c1,.,.,.,.,-0.6
O=C(Nc1ccccc1Cl)O/N=C/c1ccncc1,.,.,.,.,-1.9
COCCn1c(SCC(=O)NCc2ccco2)nc2cccnc21,-8,1.1,0.5,54*,-0.28
O=C(Nc1cccnc1)c1ccc(COc2ccccc2Br)o1,60*,0.4,0.1,89*,0.0038
COc1ccc(OC)c(S(=O)(=O)N2CCC(C(=O)Nc3cccc(C)c3C)CC2)c1,-154,2.5*,0.9,10,0.31
CCn1c2ccccc2c2cc(/C(C)=N/O)ccc21,50,0.5,0.8,22,.
CC(C)CN(CC(C)C)S(=O)(=O)c1cc([N+](=O)[O-])ccc1N1CCCCCC1,43,0.6,0.6,43,-5.2*
COc1ccc(C2C(C(N)=O)=C(C)Nc3nc(-c4ccccc4OC)nn32)cc1OC (stereo not given),3,1,1,0,-0.86
CN(C)S(=O)(=O)c1cccc(C(=O)N2CCN(Cc3ccccc3)CC2)c1,4,1,0.5,53*,1.1
COc1ccc(C)cc1NC(=O)CN(C)S(=O)(=O)c1cccs1,-134,2.3*,0.1,89*,0.44
O=C(Cn1ccc2ccccc2c1=O)NCCC(=O)NC1CCN(Cc2ccccc2)CC1,-25,1.3,1.1,-14,-0.055
CC(C)COC(=O)N1CC(O)CC1C(=O)O (stereo not given),2,1,0.9,5,-0.033
CC(C)(C)OC(=O)N1CCC[C@H]1c1nnc(SCc2c(Cl)cccc2Cl)o1,78*,0.2,0.3,71*,-6.8*
N[C@@H](CO)c1nnc([C@H](CC(=O)O)NC(=O)C2CCNCC2)o1,.,.,.,.,0.44
SMILES,CYP2C9 inhib,CYP2C9 act,CYP2C19 act,CYP2C19 inh,Cav3 T inh
O=C(CSc1nc2ccccc2o1)Nc1cc(C(F)(F)F)ccc1N1CCOCC1,39,0.6,0.5,46,-1.4
CCOc1cc(NS(=O)(=O)c2ccccc2)c(OCC)cc1NC(=O)c1ccco1,25,0.7,1,3,-0.23
COc1ccccc1-c1noc(CCC(=O)Nc2cccc(C)c2)n1,42,0.6,0.3,74*,-1.7
C=CCNc1nc(-c2ccc(O)c(C(N)=O)c2)cs1,11,0.9,0.3,75*,0.61
CN1CCN(S(=O)(=O)c2cccc(C(=O)NC3CCCc4ccccc43)c2)CC1 (stereo not given),5,0.9,1,1,0.26
Cc1cc(N2CCCC2=O)c(N)cc1N,-18,1.2,1.1,-14,-0.2
Cc1cc(C(F)(F)F)nn1CCCNC(=O)c1cnccn1,8,0.9,0.5,50*,-1.3
CS(=O)(=O)N(CCc1ccccc1)CC(=O)NCc1cccnc1,36,0.6,0.1,93*,0.89
CCN(CCO)C(=O)C12CCC(C)(C(=O)C1)C2(C)C (stereo not given),-22,1.2,1.1,-10,-1.8
C=CCn1c(SCC(=O)Nc2ccc(N(C)C)cc2)nnc1-c1cccc(C)c1,37,0.6,0.7,29,-0.059
Cc1cc2c(c(=O)n1CCN(C)C)C(c1ccncc1)C(C#N)=C(N)O2 (stereo not given),-14,1.1,1.1,-12,1.2
Cc1ccc(C)c(N2CCN(C(=O)c3ccccc3Br)CC2)c1,.,.,.,.,-3.8
CCOc1ccccc1N1CCN(S(=O)(=O)CC)CC1,24,0.8,0.7,35,-0.58
Cc1ccc(S(=O)(=O)NCCCNC(=O)N2CCOCC2)cc1,-4,1,0.9,6,-0.52
CC(=O)C1=C(C)NC(SCC(=O)c2ccc(Cl)c(Cl)c2)=C(C#N)C1c1ccco1 (stereo not given),93*,0.1,0.2,77*,-2.9
CC(=O)Nc1cccc(NS(=O)(=O)c2cccc3nsnc23)c1,37,0.6,0.4,57*,-1.6
CC(=O)c1[nH]c(C)c(C(C)=O)c1C,-6,1.1,1,-3,-0.049
Cc1cc(NCCOCCO)n2ncc(-c3ccc(Cl)cc3)c2n1,28,0.7,0.7,29,2.2
COc1ccc(-n2c(SCC(=O)NCc3ccco3)nc3c([nH]c4ccccc43)c2=O)cc1,-2,1,1.1,-7,0.7
CCc1cc(=O)oc2cc(OCC(N)=O)c(Cl)cc12,-6,1.1,1,-4,-3.8
COc1ccccc1NC(=O)Cn1ncc2c1-c1ccccc1OC2,34,0.7,0.6,37,0.9
COc1ccc(OC)c(-n2c(=S)[nH]c3cc(C(=O)NCCCN4CCCC4=O)ccc3c2=O)c1,10,0.9,1,-1,.
O=C(Cn1c(C(=O)N2CCN(C3CCCC3)CC2)cc2sccc21)c1ccccc1,40,0.6,0.2,80*,-0.72
Cc1ccc(NC(=O)Nc2nc(-c3ccc(C)s3)cs2)cc1,25,0.8,0.8,18,0.66
CCOC(=O)c1cccc(NC(=O)/C(=C\c2ccccc2)NC(=O)c2ccccc2Cl)c1,56*,0.4,1.1,-5,-0.85
CCCC1=C(C(=O)OCC)C(c2c(C)nn(-c3ccccc3)c2Cl)C(C#N)=C(N)O1 (stereo not given),55*,0.5,0.5,50*,-5*
C#Cc1ccc2c(c1)COc1c3ccccc3nn1-2,.,.,.,.,-0.052
